# Assay results reported in PubChem BioAssay (Tox21).
# A number with no mark means an inactive call. Results filed as inconclusive are left out. Where a call stands in place of a potency, no number is given. Active and inactive are the calls of the source. Unless noted, calls come from the whole dose curve.
# Tests used:
# [1] = Nuclear factor erythroid 2-related factor 2/antioxidant responsive element (Nrf2/ARE) small molecule agonists: qHTS cell viability counter screen in human keratinocytes (AID 1919968; active = well fitted curve in the direction sought with a large enough effect in the repeat runs; an effect the other way counts as inactive or inconclusive; note: nearly all actives have a fitted effect of over 55% in size; note: potency is the fitted concentration of half-maximal effect)
# Procedure, shortened: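 KeratinoSens cells (HaCaT keratinocytes stably carrying an ARE-luciferase reporter) were seeded at 1,500 cells/well and rested 5 h at 37 C/5% CO2. They were then exposed to compounds in DMSO for 23 h. Viability was read by CellTiter-Fluor fluorescence after 1 h.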
# [2] = Nuclear factor erythroid 2-related factor 2/antioxidant responsive element (Nrf2/ARE) small molecule agonists: luciferase reporter gene qHTS assay in human keratinocytes (AID 1919969); note: nearly all actives have a fitted effect of over 35% in size; note: potency is the fitted concentration of half-maximal effect
# [3] = target: Gonadotropin-releasing hormone receptor (Homo sapiens) (UniProt P30968); experiment: Human gonadotropin-releasing hormone receptor (GnRHR) small molecule agonists, calcium flux assay in GnRHR-HEK293 cells (AID 1920063); note: nearly all actives have a fitted effect of over 35% in size; note: potency is the fitted concentration of half-maximal effect
# Procedure, shortened: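 HEK293 cells stably expressing human GnRHR were plated 18 h at 37 °C, loaded with calcium dye 1 h at 37 °C, then given compound in agonist mode; fluorescence (Ex/Em 480/540) read kinetically for 3 min at 1 s intervals.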
# [4] = G protein-coupled receptor (GPCR) small molecule agonists, calcium flux assay: HEK293 wild type cell line counter screen (AID 1920065); note: potency is the fitted concentration of half-maximal effect
# Procedure, shortened: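 Cells were plated and cultured 18 h at 37 C/5% CO2, then loaded with calcium dye for 1 h at 37 C. Compounds in DMSO were pin-transferred in agonist mode, and fluorescence (Ex/Em 480/540) was read kinetically for 3 min at 1 s intervals.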
# [5] = p53 small molecule agonists, cell-based qHTS assay with human liver microsomes: qHTS cell viability counter screen (AID 1963579); note: nearly all actives have a fitted effect of over 45% in size; note: potency is the fitted concentration of half-maximal effect
# Procedure, shortened: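 Metabolically activated exposure: compounds, human liver microsomes and NADPH (0.5 mg/mL final apiece) were added to p53RE-bla cells seeded 5 h earlier, left 16 h at 37 C, and then assessed for viability by CellTiter-Glo luminescence.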
# [6] = p53 small molecule agonists, cell-based qHTS assay with rat liver microsomes: qHTS cell viability counter screen (AID 1963580); note: nearly all actives have a fitted effect of over 45% in size; note: potency is the fitted concentration of half-maximal effect
# Procedure, shortened: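 HCT-116 p53RE-bla, 4,000 cells/well, 5 h pre-incubation; cpd + rat liver microsomes 0.5 mg/mL + NADPH 0.5 mg/mL (final); 16 h, 37 C; CellTiter-Glo, 30 min RT; luminescence.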
# [7] = p53 small molecule agonists, cell-based qHTS assay: qHTS cell viability counter screen (AID 1963581); note: nearly all actives have a fitted effect of over 45% in size; note: potency is the fitted concentration of half-maximal effect
# Procedure, shortened: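 p53RE-bla HCT-116 cells were exposed to compounds for 16 h at 37 C; after the beta-lactamase FRET read in the same wells, CellTiter-Glo was added and luminescence (intracellular ATP) read after 30 min at room temperature.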
# [8] = p53 small molecule agonists, cell-based qHTS assay (AID 1963582; active = well fitted activation curve with a large enough effect in the signal ratio in the repeat runs, not every such curve was filed as active; the % refers to the signal ratio)
# Procedure, shortened: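 p53RE-bla beta-lactamase reporter cells rested 5 h at 37 C/5% CO2, then received compounds in DMSO by pin transfer and were incubated 16 h at 37 C. LiveBLAzer B/G FRET substrate was loaded for 2 h at room temperature before fluorescence reading.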
# [9] = target: Muscarinic acetylcholine receptor M1 (Homo sapiens) (UniProt P11229); experiment: Cholinergic receptor muscarinic 1 (CHRM1) small molecule antagonists, cell-based qHTS assay (AID 1963588); note: nearly all actives have a fitted effect of over 40% in size
# Procedure, shortened: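 CHRM1-CHO calcium-flux assay, antagonist mode. Cells were seeded 18 h, dye-loaded 1 h at 37 C and given compound for 5 min at RT, then acetylcholine was added at 50nM. FDSS fluorescence was read 3 min; 15 concentrations, three runs.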
# [10] = target: Muscarinic acetylcholine receptor M1 (Homo sapiens) (UniProt P11229); experiment: Cholinergic receptor muscarinic 1 (CHRM1) small molecule agonists, cell-based qHTS assay (AID 1963589); note: nearly all actives have a fitted effect of over 35% in size
# Procedure, shortened: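 CHO cells stably expressing human CHRM1, seeded 18 h at 37 C/5% CO2, dye-loaded 1 h at 37 C, then given compound in agonist mode; intracellular calcium fluorescence read kinetically at 1 s intervals. Fifteen concentrations, three independent runs.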
# [11] = cAMP Responsive Elements (CRE) small molecule agonists, cell-based qHTS assay (AID 1963590)
# Procedure, shortened: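 CRE-bla HEK 293T cells in DMEM with 10% dialyzed FBS, NEAA, pyruvate and 25 mM HEPES were plated 18 h at 37 C/5% CO2, then exposed to compounds in DMSO for 3 h before LiveBLAzer B/G FRET substrate addition.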
# [12] = cAMP Responsive Elements (CRE) small molecule antagonists, cell-based qHTS assay (AID 1963591; active = well fitted inhibition curve with a large enough effect in the signal ratio in the repeat runs, not every such curve was filed as active; the % refers to the signal ratio)
# Procedure, shortened: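 CRE-bla HEK293T cells were plated 18 h at 37 °C/5% CO2, pinned with compound in DMSO, then stimulated with NKH477 at 0.25 uM final for 3 h. LiveBLAzer B/G FRET substrate was added and plates incubated 2 h at room temperature.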
# [13] = target: Beta-2 adrenergic receptor (Homo sapiens) (UniProt P07550); experiment: Adrenergic beta2 receptor (ADRB2) small molecule antagonists, cell-based qHTS assay (AID 1963592); note: nearly all actives have a fitted effect of over 50% in size; note: potency is the fitted concentration of half-maximal effect; for activity change, negative = inhibition: series mostly up to about 92 µM
# Procedure, shortened: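 Cells (CHO, stable ADRB2 overexpression) incubated 18-20hr at 37C; compounds added from DMSO; agonist mix (1nM isoproterenol, 100uM IBMX, 25uM Ro-20-1724) added; 0.5hr RT; d2-cAMP and anti-cAMP-cryptate added; 1hr RT; 665/615 nm read.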
# [14] = target: D(2) dopamine receptor (Homo sapiens) (UniProt P14416); experiment: Dopamine D2 receptor (DRD2) small molecule agonists, cell-based qHTS assay (AID 1963594); note: nearly all actives have a fitted effect of over 35% in size; note: potency is the fitted concentration of half-maximal effect
# Procedure, shortened: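 cAMP accumulation in DRD2-HEK293 cells measured by HTRF after 1 h detection; compounds added 10 min before NKH477 (200nM […]) forskolin-analogue stimulation, 30 min at room temperature, with Ro20-1724 present at 0.1 mM final.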
# [15] = target: D(2) dopamine receptor (Homo sapiens) (UniProt P14416); experiment: Dopamine D2 receptor (DRD2) small molecule antagonists, cell-based qHTS assay (AID 1963595; active = well fitted inhibition curve with a large enough effect in the signal ratio in the repeat runs, with a control signal flat; the % refers to the signal ratio; note: potency is the fitted concentration of half-maximal effect)
# Procedure, shortened: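 Antagonism was scored as restored cAMP in HEK293-DRD2 cells. These cells were stimulated with 200 nM NKH477 and 12 nM quinpirole for 30 min at room temperature, in the presence of 0.1 mM Ro20-1724.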
# [16] = p53 small molecule agonists, cell-based qHTS assay with human liver microsomes (AID 1963577);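 note: p53 response element beta-lactamase reporter cells with liver microsomes plus NADPH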
# Procedure, shortened: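 In this qHTS, p53 response-element beta-lactamase cells receive test compound together with a microsome/NADPH activating system (0.5 mg/mL final each) and are incubated 16 h at 37 C before LiveBLAzer fluorescence detection.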
# [17] = p53 small molecule agonists, cell-based qHTS assay with rat liver microsomes (AID 1963578)
# Procedure, shortened: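 Agonist mode in p53RE-bla reporter cells, with compounds co-incubated 16 h at 37 C alongside 0.5 mg/mL rat liver microsomes and 0.5 mg/mL NADPH (final), followed by a 2 h LiveBLAzer detection step.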
# [18] = target: 5-hydroxytryptamine receptor 2A (Homo sapiens) (UniProt P28223); experiment: 5-hydroxytryptamine receptor 2A (HTR2A) small molecule agonists, cell-based qHTS assay (AID 1963587); note: nearly all actives have a fitted effect of over 30% in size
# Procedure, shortened: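 Kinetic calcium-flux fluorescence (2 min, 1 sec intervals) after compound addition in agonist mode. HTR2A-CHO cells were cultured 18 h, then dye-loaded 1 h at 37 C.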
# [19] = target: KiSS-1 receptor (Homo sapiens) (UniProt Q969F8); experiment: Human kisspeptin (KISS1R) small molecule agonists, calcium flux assay in KISS1R-HEK293 cells (AID 1920064; active = well fitted curve in the direction sought with a large enough effect in the repeat runs; an effect the other way counts as inactive or inconclusive)
# Procedure, shortened: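 HEK293 cells stably expressing human KISS1R were plated 18 h at 37 °C, loaded with calcium dye for 1 h at 37 °C, then given compound by pin tool. Fluorescence (Ex/Em 480/540) was read kinetically for 3 min.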
# [20] = target: 5-hydroxytryptamine receptor 2A (Homo sapiens) (UniProt P28223); experiment: 5-hydroxytryptamine receptor 2A (HTR2A) small molecule antagonists, cell-based qHTS assay (AID 1963586); note: nearly all actives have a fitted effect of over 45% in size
# Procedure, shortened: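 Antagonist-mode intracellular calcium assay: DOI (4 nM) added after 5 min compound pre-incubation at room temperature to dye-loaded HTR2A-CHO cells. Fluorescence followed for 3 min, sampled every second.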
# Sequence of D(2) dopamine receptor (Homo sapiens) (P14416 whole entry, looked up): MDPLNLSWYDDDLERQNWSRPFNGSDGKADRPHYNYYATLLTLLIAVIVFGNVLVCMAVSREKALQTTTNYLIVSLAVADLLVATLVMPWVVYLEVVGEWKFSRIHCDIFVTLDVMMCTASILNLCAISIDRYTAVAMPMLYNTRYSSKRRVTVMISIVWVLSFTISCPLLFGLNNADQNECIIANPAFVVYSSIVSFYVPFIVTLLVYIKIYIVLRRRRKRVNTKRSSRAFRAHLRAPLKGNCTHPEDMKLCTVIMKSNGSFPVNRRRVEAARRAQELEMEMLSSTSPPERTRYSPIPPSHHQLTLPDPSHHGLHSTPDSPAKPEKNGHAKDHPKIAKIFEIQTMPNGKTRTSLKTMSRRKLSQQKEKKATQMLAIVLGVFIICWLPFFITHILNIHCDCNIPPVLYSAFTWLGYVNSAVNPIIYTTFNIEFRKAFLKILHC
# Sequence of Beta-2 adrenergic receptor (Homo sapiens) (P07550 whole entry, looked up): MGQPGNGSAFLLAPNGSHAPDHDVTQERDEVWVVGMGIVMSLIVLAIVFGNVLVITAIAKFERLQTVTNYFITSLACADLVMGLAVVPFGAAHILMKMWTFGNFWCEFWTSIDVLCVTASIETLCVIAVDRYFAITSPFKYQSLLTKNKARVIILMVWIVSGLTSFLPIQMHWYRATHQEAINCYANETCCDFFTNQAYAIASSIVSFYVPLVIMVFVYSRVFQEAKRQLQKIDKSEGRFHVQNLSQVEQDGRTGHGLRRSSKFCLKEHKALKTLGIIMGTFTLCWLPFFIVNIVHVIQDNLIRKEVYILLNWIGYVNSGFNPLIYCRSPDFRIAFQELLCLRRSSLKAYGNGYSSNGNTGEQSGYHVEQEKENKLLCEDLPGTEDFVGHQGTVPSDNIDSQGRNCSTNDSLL
# Sequence of Gonadotropin-releasing hormone receptor (Homo sapiens) (P30968 whole entry, looked up): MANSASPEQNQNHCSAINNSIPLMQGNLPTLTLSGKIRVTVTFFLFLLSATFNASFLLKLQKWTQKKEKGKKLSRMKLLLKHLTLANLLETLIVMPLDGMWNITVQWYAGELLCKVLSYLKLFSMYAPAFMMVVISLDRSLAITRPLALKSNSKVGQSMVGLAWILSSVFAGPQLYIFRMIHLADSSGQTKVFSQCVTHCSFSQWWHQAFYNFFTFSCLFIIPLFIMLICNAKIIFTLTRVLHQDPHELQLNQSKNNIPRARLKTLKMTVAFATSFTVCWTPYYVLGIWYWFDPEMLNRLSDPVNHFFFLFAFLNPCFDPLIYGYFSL
# Sequence of Muscarinic acetylcholine receptor M1 (Homo sapiens) (P11229 whole entry, looked up): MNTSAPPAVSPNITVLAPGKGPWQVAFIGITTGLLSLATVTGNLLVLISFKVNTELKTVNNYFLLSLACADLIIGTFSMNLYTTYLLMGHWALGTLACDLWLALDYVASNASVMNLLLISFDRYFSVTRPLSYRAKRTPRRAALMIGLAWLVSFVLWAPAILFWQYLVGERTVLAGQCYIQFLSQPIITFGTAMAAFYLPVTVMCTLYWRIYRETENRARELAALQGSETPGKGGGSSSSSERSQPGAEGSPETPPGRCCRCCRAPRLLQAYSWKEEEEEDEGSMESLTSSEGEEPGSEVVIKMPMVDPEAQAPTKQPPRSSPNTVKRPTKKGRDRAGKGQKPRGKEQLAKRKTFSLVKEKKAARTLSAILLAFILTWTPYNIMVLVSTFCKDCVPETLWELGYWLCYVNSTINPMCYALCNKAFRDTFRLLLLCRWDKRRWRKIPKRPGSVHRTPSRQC
# Sequence of 5-hydroxytryptamine receptor 2A (Homo sapiens) (P28223 whole entry, looked up): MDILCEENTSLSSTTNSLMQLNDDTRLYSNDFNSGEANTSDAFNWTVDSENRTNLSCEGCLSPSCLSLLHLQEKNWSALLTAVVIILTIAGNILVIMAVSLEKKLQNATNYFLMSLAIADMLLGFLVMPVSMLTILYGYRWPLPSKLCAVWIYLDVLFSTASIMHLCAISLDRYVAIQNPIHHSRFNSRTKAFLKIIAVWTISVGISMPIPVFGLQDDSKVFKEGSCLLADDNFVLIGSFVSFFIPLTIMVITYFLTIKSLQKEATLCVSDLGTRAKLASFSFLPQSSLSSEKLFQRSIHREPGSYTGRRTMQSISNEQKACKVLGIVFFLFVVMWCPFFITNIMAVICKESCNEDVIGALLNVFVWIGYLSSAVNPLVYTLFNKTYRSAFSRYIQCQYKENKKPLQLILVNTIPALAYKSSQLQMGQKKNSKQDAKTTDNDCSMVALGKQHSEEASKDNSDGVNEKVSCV
# Sequence of KiSS-1 receptor (Homo sapiens) (Q969F8 whole entry, looked up): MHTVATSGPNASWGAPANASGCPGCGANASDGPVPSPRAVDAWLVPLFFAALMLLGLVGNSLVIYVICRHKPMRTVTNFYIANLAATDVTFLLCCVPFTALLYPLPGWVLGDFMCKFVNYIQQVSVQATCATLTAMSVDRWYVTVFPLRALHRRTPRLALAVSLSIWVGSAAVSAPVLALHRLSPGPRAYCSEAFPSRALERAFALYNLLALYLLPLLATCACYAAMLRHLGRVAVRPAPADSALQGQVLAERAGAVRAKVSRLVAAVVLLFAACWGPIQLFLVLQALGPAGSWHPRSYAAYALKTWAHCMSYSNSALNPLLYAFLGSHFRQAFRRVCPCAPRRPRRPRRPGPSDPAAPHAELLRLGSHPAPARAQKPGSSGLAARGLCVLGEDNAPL
smiles,measurement,setting,value
O=C(CCCCl)c1ccc(F)cc1,Potency,[1],inactive
same,Potency,[2],inactive
same,Potency,[3],inactive
same,Potency,[4],inactive
same,Potency,[5],inactive
same,Potency,[6],inactive
same,Potency,[7],inactive
same,Potency,[8],inactive
same,Potency,[9],inactive
same,Potency,[10],inactive
same,Potency,[11],inactive
same,Potency,[12],inactive
same,Potency,[13],inactive
same,Potency,[14],inactive
same,Potency,[15],inactive
CC(=O)OCC1=C(C(=O)O)N2C(=O)[C@@H](N)[C@H]2SC1,"activity change, negative = cytotoxicity",[1],3.02% [at 19 µM]
same,"activity, positive = activation",[2],-4.57% [at 19 µM]
same,activity change,[3],"-1.33% [at 11.8 µM, stronger effect = higher value]"
same,activation,[16],8.26% [at 13.5 µM]
same,activation,[17],0.252% [at 13.6 µM]
same,"activity change, negative = cytotoxicity",[6],0.524% [at 13.5 µM]
same,activation,[8],1.4% [at 13.5 µM]
same,activation,[18],1.54% [at 15.9 µM]
same,activation,[10],0.141% [at 15.8 µM]
same,activation,[11],-2.32% [at 19 µM]
same,"activity change, negative = inhibition",[12],-7.18% [at 18.9 µM]
same,"activity change, negative = inhibition",[13],-0.292% [at 19 µM]
same,activation,[14],5.76% [at 19 µM]
same,"activity change, negative = inhibition",[15],7.52% [at 18.9 µM]
CC(C)(C)C(O)C(Oc1ccc(Cl)cc1)n1cncn1 (stereo not drawn),Potency,[1],inactive
same,Potency,[2],68.6 µM (active)
same,Potency,[3],inactive
same,Potency,[4],inactive
same,Potency,[17],inactive
same,Potency,[5],inactive
same,Potency,[7],inactive
same,Potency,[8],inactive
same,Potency,[18],inactive
same,Potency,[11],inactive
same,Potency,[15],inactive
CC[C@H](C)[C@H]1O[C@]2(C=C[C@@H]1C)C[C@@H]1C[C@@H](C/C=C(\C)[C@@H](O[C@H]3C[C@H](OC)[C@@H](O[C@H]4C[C@H](OC)[C@@H](O)[C@H](C)O4)[C@H](C)O3)[C@@H](C)/C=C/C=C3\CO[C@@H]4[C@H](O)C(C)=C[C@@H](C(=O)O1)[C@]34O)O2,Potency,[1],16.1 µM (active)
same,Potency,[2],inactive
same,Potency,[3],inactive
same,Potency,[4],inactive
same,Potency,[17],inactive
same,Potency,[5],inactive
same,Potency,[6],inactive
same,Potency,[7],19.1 µM (active)
same,Potency,[14],inactive
same,Potency,[15],inactive
CC(O)C#N (stereo not drawn),Potency,[1],inactive
same,Potency,[2],61.1 µM (active)
same,Potency,[19],inactive
same,Potency,[4],inactive
same,Potency,[16],inactive
same,Potency,[17],inactive
same,Potency,[5],inactive
same,Potency,[6],inactive
same,Potency,[7],inactive
same,Potency,[20],inactive
same,Potency,[18],inactive
same,Potency,[9],inactive
same,Potency,[10],inactive
same,Potency,[11],inactive
same,Potency,[12],inactive
same,Potency,[13],inactive
same,Potency,[14],inactive
same,Potency,[15],inactive
CC[C@@H](CO)NC(=O)[C@@H]1C=C2c3cccc4c3c(cn4C)C[C@H]2N(C)C1,Potency,[1],inactive
same,Potency,[2],inactive
same,Potency,[19],inactive
same,Potency,[4],inactive
same,Potency,[16],inactive
same,Potency,[17],inactive
same,Potency,[5],inactive
same,Potency,[6],inactive
same,Potency,[7],inactive
same,Potency,[8],inactive
same,Potency,[11],inactive
same,Potency,[12],inactive
C[C@@H]1CC[C@@]2(OC1)O[C@H]1[C@@H](O)[C@H]3[C@@H]4CC[C@H]5C[C@@H](O[C@@H]6O[C@H](CO)[C@H](O[C@@H]7O[C@H](CO)[C@@H](O)[C@H](O[C@@H]8OC[C@@H](O)[C@H](O)[C@H]8O)[C@H]7O[C@@H]7O[C@H](CO)[C@@H](O)[C@H](O[C@@H]8O[C@H](CO)[C@@H](O)[C@H](O)[C@H]8O)[C@H]7O)[C@H](O)[C@H]6O)[C@H](O)C[C@]5(C)[C@H]4CC[C@]3(C)[C@H]1[C@@H]2C,Potency,[1],8.17 µM (active)
same,Potency,[2],inactive
same,Potency,[3],0.735 µM (active)
same,Potency,[4],41.3 µM (active)
same,Potency,[16],inactive
same,Potency,[5],13.7 µM (active)
same,Potency,[6],13.7 µM (active)
same,Potency,[7],13.7 µM (active)
same,Potency,[12],inactive
same,Potency,[13],64.9 µM (active)
same,Potency,[14],51.5 µM (active)
same,Potency,[15],2.3 µM (active)
COC(=O)c1ccccc1S(=O)(=O)NC(=O)N(C)c1nc(C)nc(OC)n1,Potency,[1],inactive
same,Potency,[2],inactive
same,Potency,[3],inactive
same,Potency,[4],inactive
same,Potency,[17],inactive
same,Potency,[5],inactive
same,Potency,[7],inactive
same,Potency,[8],inactive
same,Potency,[18],inactive
same,Potency,[9],inactive
same,Potency,[10],inactive
same,Potency,[11],inactive
same,Potency,[12],inactive
same,Potency,[13],inactive
same,Potency,[14],inactive
same,Potency,[15],inactive
